Results from PubChem BioAssay.
Activity calls are given as the source filed them.

Experiments:
[1] = small molecules captured by biotinylated probe aFSTL3 – biochemical, small-molecule microarray, fluorescence 635/667, stem cell growth factor project, primary screen (AID 1064); conditions: higher = more signal;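 also: measures binding of the biotinylated anti-FSTL3 antibody to printed compounds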
[2] = binders from COS7 lysate, DM2A8 probe, primary screen, torsin A project, cell lysate, small-molecule microarray, fluorescence 635/667 (AID 1065); conditions: higher = more signal, COS7 lysate expressing mutant human TOR1A
[3] = small molecules captured by biotinylated probe aFGF2 – biochemical, small-molecule microarray, fluorescence 635/667, stem cell growth factor project, primary screen (AID 1067); conditions: higher = more signal;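 also: measures binding of biotinylated aFGF2 protein to printed compounds on slides; z-score merges feature fluorescence and signal-to-noise across triplicate slides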
[4] = small molecules captured by biotinylated probe aFGF10 – biochemical, small-molecule microarray, fluorescence 635/667, stem cell growth factor project, primary screen (AID 1071); conditions: higher = more signal;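 also: score merges 667 nm spot intensity and signal to noise from triplicate slides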
[5] = target: Neurogenic locus notch homolog protein 2 (Homo sapiens) (UniProt Q04721); experiment: small molecules binding Notch2 protein – biochemical, small-molecule microarray, 635 nm fluorescence, stem cell growth factors, primary screen (AID 1073); conditions: higher = more signal
[6] = target: Pro-neuregulin-1, membrane-bound isoform (Homo sapiens) (UniProt Q02297); experiment: small molecules binding neuregulin-1 protein – biochemical, small-molecule microarray, fluorescence 635/667, psychiatric disease protein project, primary screen (AID 1075); conditions: NRG1 binding, 635 nm fluorescence, higher = more signal;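 also: score combines 667 nm spot fluorescence with signal to noise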
[7] = tested on: Neuregulin-1 EGF-like domain; experiment: small molecules binding NRG1 EGF domain – biochemical, small-molecule microarray, 635 nm fluorescence, primary screen (AID 1081); conditions: higher = more signal;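 also: binding of the protein to compounds printed on small-molecule microarray slides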
[8] = FRG1 expression reporter modulators in myotubes – cell-based, C2C12 myotubes, firefly/Renilla luciferase, luminescence, FRG1 inhibition for FSHD, primary screen (AID 1084); conditions: FRG1 promoter luciferase, higher = more signal, called active from +8 up or from −8 down
[9] = small molecules captured by biotinylated probe aFST – biochemical, small-molecule microarray, fluorescence 635/667, stem cell growth factor project, primary screen (AID 1086); conditions: higher = more signal;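 also: score merges 667 nm fluorescence with signal-to-noise of each printed compound spot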
[10] = binders of probe aHhip on microarray, primary screen, stem cell growth factor project, biochemical, small-molecule microarray, fluorescence 635/667 (AID 1087); conditions: higher = more signal;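 also: score merges spot fluorescence at 667nm with spot signal to noise ratio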
[11] = tested on: PRMT1 (protein arginine N-methyltransferase 1); experiment: small molecules binding arginine methyltransferase PRMT1 – biochemical, small-molecule microarray, 635 nm fluorescence, primary screen (AID 1088); conditions: higher = more signal;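 also: binding of Prmt1 protein to compounds spotted on small-molecule microarray slides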
[12] = growth effects on S. cerevisiae YJM789 – YJM789 clinical isolate, OD600, 24 h, basal, primary screen (AID 1089); conditions: higher = more signal, called active from +8 up or from −8 down;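 also: growth of clinical yeast isolate S. cerevisiae YJM 789 seeded 1000 cells per well; test concentration not given here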
[13] = S. pombe growth modifiers, basal conditions – strain 972, OD600, 24 h, no modulator, primary screen (AID 1090);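 also: basal condition with compound alone and no growth modifier present; test concentration not given here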; conditions: S. pombe 972 growth, higher = more signal, called active from +8 up or from −8 down
[14] = budding yeast growth modifiers under rapamycin – strain BY4716, OD600, 96 h, primary screen (AID 1091); also: test concentration not given here; conditions: S. cerevisiae BY4716 + rapamycin, higher = more signal, called active from +8 up or from −8 down
[15] = target: Torsin-1A-interacting protein 2 (Homo sapiens) (UniProt Q8NFQ8); experiment: small molecules binding lysate-expressed LULL1 – cell lysate, human LULL1 lysate, 635/667 nm fluorescence, primary screen (AID 1092); conditions: small-molecule microarray, hLULL1 lysate binding, 635 nm fluorescence; higher = more signal;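 also: probe is lysate of COS7 cells overexpressing human LULL1; score merges per-feature 667 nm fluorescence with signal-to-noise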
[16] = optical density change of DRC41 E. coli – strain DRC41, OD650, 24 h, E. coli filamentation project, primary screen (AID 1093);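 also: MC1000 strain lacking acrAB efflux and sulA so SOS filamentation is blocked; test concentration not given here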; conditions: E. coli DRC41 growth, higher = more signal, called active from +8 up or from −8 down
[17] = probe aLefty2 binding to arrayed compounds – biochemical, biotinylated probe, 635/667 nm fluorescence, primary screen (AID 1094); conditions: small-molecule microarray, higher = more signal;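 also: score merges spot fluorescence near 667 nm with spot signal-to-noise ratio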
[18] = tested on: Noggin (protein binding on small-molecule microarray); experiment: small molecules binding Noggin protein – biochemical, 635/667 nm fluorescence, primary screen (AID 1095); conditions: 635 nm fluorescence, higher = more signal;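 also: score merges 667 nm feature fluorescence with signal to noise over triplicate slides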
[19] = target: Neurogenic locus notch homolog protein 3 (Homo sapiens) (UniProt Q9UM47); experiment: small molecules binding NOTCH3 protein – biochemical, 635/667 nm fluorescence, primary screen (AID 1096); conditions: small-molecule microarray, 635 nm fluorescence, higher = more signal
[20] = probe aEGFR binding to arrayed compounds – biochemical, biotinylated probe, 635/667 nm fluorescence, primary screen (AID 1097); conditions: small-molecule microarray, higher = more signal;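 also: probe is a biotinylated anti-EGFR antibody binding compounds printed on slides; score combines fluorescence near 667 nm and signal to noise of each spot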

Chain of Neurogenic locus notch homolog protein 2 (Homo sapiens) (Q04721 whole entry, looked up, canonical isoform): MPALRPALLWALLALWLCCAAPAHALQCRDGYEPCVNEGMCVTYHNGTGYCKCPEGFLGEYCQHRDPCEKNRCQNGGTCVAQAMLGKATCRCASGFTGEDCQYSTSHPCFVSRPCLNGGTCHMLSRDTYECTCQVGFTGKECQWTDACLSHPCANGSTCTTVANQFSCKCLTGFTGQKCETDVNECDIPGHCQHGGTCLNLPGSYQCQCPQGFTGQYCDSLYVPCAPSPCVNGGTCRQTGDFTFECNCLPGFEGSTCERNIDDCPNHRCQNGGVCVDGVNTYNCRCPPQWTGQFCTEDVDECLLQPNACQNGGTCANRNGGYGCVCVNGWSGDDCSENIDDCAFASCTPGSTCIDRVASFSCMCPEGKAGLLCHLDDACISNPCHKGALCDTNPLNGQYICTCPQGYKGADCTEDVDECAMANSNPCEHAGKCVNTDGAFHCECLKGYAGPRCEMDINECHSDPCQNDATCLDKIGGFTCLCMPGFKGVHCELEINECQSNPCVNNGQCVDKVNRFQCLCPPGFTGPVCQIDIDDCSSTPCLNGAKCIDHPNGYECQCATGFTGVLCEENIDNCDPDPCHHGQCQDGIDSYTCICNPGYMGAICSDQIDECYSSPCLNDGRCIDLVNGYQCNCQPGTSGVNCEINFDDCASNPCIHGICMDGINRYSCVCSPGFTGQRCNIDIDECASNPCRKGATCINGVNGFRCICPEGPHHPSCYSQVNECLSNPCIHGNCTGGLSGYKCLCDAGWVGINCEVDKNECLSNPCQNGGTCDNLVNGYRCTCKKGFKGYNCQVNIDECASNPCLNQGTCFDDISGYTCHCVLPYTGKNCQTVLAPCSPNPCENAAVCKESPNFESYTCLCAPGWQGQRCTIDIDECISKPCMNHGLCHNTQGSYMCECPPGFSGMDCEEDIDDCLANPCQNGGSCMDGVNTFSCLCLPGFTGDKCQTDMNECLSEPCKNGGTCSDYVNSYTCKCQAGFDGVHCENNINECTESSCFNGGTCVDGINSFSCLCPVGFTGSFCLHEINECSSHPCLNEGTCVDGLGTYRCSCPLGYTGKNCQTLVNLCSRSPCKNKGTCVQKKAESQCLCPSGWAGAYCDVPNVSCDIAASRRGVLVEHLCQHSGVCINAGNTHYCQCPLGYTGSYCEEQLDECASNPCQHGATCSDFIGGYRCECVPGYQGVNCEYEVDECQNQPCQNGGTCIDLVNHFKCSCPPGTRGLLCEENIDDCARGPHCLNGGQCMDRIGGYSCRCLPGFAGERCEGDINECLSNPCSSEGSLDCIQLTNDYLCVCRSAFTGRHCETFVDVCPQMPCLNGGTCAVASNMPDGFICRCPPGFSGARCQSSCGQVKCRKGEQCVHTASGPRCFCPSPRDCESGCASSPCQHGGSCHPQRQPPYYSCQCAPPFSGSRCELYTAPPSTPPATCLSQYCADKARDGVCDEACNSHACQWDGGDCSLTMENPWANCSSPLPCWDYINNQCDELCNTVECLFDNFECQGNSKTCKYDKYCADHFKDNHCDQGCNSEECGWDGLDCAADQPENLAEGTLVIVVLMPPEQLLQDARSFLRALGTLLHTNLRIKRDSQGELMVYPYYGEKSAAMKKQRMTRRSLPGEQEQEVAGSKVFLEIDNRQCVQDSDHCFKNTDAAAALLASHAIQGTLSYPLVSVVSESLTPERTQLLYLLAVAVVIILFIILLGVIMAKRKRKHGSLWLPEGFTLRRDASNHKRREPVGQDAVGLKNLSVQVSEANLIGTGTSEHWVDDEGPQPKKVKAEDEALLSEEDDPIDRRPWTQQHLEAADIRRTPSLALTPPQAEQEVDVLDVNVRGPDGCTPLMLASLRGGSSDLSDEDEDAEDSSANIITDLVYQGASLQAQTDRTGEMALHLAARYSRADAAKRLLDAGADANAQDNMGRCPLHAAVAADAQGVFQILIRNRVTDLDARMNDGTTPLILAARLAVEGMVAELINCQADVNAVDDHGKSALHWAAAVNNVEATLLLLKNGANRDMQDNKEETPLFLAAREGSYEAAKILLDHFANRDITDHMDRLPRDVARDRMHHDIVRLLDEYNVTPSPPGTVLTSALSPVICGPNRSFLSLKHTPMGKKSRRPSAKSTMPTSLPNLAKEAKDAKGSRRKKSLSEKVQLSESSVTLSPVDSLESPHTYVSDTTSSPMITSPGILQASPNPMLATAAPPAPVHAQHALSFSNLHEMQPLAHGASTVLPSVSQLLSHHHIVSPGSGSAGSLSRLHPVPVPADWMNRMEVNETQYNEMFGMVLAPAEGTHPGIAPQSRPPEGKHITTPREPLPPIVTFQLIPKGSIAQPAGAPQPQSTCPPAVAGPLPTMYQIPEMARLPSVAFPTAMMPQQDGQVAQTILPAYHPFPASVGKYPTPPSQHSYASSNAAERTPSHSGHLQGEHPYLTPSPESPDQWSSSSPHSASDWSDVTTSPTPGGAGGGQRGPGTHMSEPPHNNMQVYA
Chain of Torsin-1A-interacting protein 2 (Homo sapiens) (Q8NFQ8 whole entry, looked up): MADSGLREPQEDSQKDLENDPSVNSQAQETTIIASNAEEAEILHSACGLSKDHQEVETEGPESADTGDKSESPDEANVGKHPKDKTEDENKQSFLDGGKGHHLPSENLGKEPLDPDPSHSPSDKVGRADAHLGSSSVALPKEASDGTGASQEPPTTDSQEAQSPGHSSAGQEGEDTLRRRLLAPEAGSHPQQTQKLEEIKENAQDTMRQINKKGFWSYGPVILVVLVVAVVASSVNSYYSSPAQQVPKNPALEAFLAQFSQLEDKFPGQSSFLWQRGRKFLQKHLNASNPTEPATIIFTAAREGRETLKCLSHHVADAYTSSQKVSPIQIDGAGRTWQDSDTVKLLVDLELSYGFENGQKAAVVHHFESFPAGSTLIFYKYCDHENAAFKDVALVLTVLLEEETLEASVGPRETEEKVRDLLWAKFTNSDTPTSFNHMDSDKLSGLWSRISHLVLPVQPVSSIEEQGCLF
Chain of Pro-neuregulin-1, membrane-bound isoform (Homo sapiens) (Q02297 whole entry, looked up, the tested form may be a part, canonical isoform): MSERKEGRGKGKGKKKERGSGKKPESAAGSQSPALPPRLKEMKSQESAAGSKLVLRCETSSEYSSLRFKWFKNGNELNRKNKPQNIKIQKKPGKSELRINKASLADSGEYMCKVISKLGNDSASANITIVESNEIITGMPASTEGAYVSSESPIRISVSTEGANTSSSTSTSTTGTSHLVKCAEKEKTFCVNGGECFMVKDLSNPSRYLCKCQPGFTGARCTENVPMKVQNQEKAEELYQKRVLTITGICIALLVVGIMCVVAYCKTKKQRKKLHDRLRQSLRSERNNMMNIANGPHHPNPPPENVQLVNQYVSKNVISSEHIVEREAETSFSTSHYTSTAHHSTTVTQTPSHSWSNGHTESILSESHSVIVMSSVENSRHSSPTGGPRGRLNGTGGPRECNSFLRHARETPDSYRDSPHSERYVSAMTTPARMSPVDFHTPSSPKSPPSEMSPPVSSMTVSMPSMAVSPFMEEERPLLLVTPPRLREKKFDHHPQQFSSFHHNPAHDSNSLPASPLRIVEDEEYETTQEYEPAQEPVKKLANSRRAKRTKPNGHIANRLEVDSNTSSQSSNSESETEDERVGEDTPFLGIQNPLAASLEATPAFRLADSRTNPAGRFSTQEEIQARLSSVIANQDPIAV

CO[C@H]1O[C@H](CO)[C@@H](OC(=O)Nc2ccccc2-c2ccccc2)[C@H](OC(=O)Nc2ccccc2)[C@H]1OC(=O)Nc1ccccc1
composite z-score [1]: 0.164 | composite z-score [2]: 0.514 | composite z-score [3]: -0.0067 | composite z-score [4]: 1.25 | composite z-score [5]: 1.48 | composite z-score [6]: 1.55 | composite z-score [7]: 1.33 | z-score [8]: 1.66 (inactive) | composite z-score [9]: 0.941 | composite z-score [10]: -0.0237 | composite z-score [11]: 1.54 | z-score [12]: 1.81 (inactive) | z-score [13]: 1.21 (inactive) | z-score [14]: 5.33 (inactive) | composite z-score [15]: 3.12 | z-score [16]: 0.517 (inactive) | composite z-score [17]: 0.208 | composite z-score [18]: 1.2 | composite z-score [19]: 1.1 | composite z-score [20]: 0.0903

CC(C)C(O)C1C=CC2C(=O)NC(=O)C2N1Nc1ccccn1 (stereo not given)
composite z-score [1]: 0.359 | composite z-score [2]: -0.103 | composite z-score [3]: -0.0502 | composite z-score [4]: 0.138 | composite z-score [5]: 0.926 | composite z-score [6]: 0.306 | composite z-score [7]: 1.1 | z-score [8]: 0.944 (inactive) | composite z-score [9]: 0.547 | composite z-score [10]: 0.151 | composite z-score [11]: 0.522 | z-score [12]: 1.02 (inactive) | z-score [13]: 1.68 (inactive) | z-score [14]: 0.56 (inactive) | composite z-score [15]: 1.92 | z-score [16]: -0.847 (inactive) | composite z-score [17]: 0.0894 | composite z-score [18]: -0.0878 | composite z-score [19]: 0.301 | composite z-score [20]: -0.109

C[C@@H]1ON(c2ccccc2)[C@H](c2ccccc2)[C@H]1C(=O)O
composite z-score [1]: -0.0301 | composite z-score [2]: 0.112 | composite z-score [3]: -0.085 | composite z-score [4]: 0.364 | composite z-score [5]: 0.0812 | composite z-score [6]: -0.515 | composite z-score [7]: -0.198 | z-score [8]: -0.313 (inactive) | composite z-score [9]: -0.0817 | composite z-score [10]: 0.289 | composite z-score [11]: 0.461 | z-score [12]: -0.452 (inactive) | z-score [13]: 0.252 (inactive) | z-score [14]: -0.408 (inactive) | composite z-score [15]: -0.0551 | z-score [16]: -0.108 (inactive) | composite z-score [17]: -0.196 | composite z-score [18]: 0.175 | composite z-score [19]: 0.102 | composite z-score [20]: 0.203

COC(=O)[C@@]1(Cc2ccc(F)cc2)[C@H]2c3cc(C(=O)N4CCCC4)n(Cc4ccccn4)c3C[C@H]2CN1C(=O)c1ccccc1
composite z-score [1]: 0.116 | composite z-score [2]: -0.89 | composite z-score [3]: 0.272 | composite z-score [4]: 1.22 | composite z-score [5]: 1.71 | composite z-score [6]: 1.29 | composite z-score [7]: 1.4 | z-score [8]: 0.755 (inactive) | composite z-score [9]: 0.987 | composite z-score [10]: 0.685 | composite z-score [11]: 0.159 | z-score [12]: 0.269 (inactive) | z-score [13]: -0.289 (inactive) | z-score [14]: 0.856 (inactive) | composite z-score [15]: 3.32 | z-score [16]: -1.76 (inactive) | composite z-score [17]: 0.361 | composite z-score [18]: -0.108 | composite z-score [19]: 0.841 | composite z-score [20]: 0.33

CCOC(=O)C[C@H]1[C@H](OC(=O)c2ccccc2-c2ccccc2)[C@@H](NC(=O)c2ccc3ccccc3c2)c2cc(OCCCO)ccc2N1C(=O)Cc1ccc(OC)cc1
composite z-score [1]: 0.225 | composite z-score [2]: 0.0793 | composite z-score [3]: -0.118 | composite z-score [4]: 0.162 | composite z-score [5]: -0.105 | composite z-score [6]: 0.0671 | composite z-score [7]: -0.58 | z-score [8]: 1.11 (inactive) | composite z-score [9]: 0.206 | composite z-score [10]: -0.0645 | composite z-score [11]: -0.793 | z-score [12]: -0.97 (inactive) | z-score [13]: -0.446 (inactive) | z-score [14]: -0.248 (inactive) | composite z-score [15]: 0.276 | z-score [16]: -0.904 (inactive) | composite z-score [17]: -0.281 | composite z-score [18]: -0.206 | composite z-score [19]: -0.626 | composite z-score [20]: 0.0004
